From the supplement of paper PMC3545927 come the findings set out here.

The list shows a part of the results. The true hit rate is not given.

The test deals with furin, P09958. Nature of the test: furin cleavage Z-score vs untreated control; higher = more cleavage, active = 3.5 or more, inactive = 1 or less, 8 variable residues between constant flanks. An outline of the steps:
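Cleavage by purified furin was measured on 8-mer peptides fused to a cDNA oligonucleotide and held on magnetic beads by their N-terminus. Reactions (0.01 ml, 1:10 enzyme:substrate) ran 7.5, 15 or 30 min in 50 mM HEPES pH 7.5 with CaCl2 and NaCl. Released DNA was adapter-tagged by PCR and sequenced, with read counts giving abundance. Log counts versus furin-free reactions were lowess-adjusted and scaled by median absolute deviation to give the cleavage Z-score.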

furin, P09958, sequence (P09958 whole entry, the tested form may be a part): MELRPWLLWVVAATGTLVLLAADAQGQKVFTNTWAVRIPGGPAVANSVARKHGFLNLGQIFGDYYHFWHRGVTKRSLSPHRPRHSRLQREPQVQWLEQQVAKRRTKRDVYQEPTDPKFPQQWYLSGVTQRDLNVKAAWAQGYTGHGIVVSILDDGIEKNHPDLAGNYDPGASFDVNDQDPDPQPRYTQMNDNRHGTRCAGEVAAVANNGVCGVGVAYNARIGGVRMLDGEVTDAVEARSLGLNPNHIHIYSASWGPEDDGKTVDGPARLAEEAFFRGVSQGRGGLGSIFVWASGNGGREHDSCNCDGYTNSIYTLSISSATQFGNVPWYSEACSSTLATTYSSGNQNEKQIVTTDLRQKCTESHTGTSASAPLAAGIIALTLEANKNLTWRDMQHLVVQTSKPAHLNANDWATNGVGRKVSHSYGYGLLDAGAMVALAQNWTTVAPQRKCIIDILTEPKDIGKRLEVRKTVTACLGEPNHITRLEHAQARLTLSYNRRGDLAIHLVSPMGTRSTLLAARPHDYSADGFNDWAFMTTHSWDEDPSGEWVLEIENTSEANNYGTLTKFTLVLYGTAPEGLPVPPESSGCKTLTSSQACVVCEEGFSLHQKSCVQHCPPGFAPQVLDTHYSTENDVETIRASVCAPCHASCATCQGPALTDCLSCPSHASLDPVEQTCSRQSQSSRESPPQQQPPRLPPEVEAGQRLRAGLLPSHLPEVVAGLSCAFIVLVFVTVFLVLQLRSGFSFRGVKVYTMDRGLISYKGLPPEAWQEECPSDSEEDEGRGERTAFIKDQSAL

For CAKVLRSRRSAGNASASA [FS-1353], the “furin cleavage Z-score” value by setting is: (7.5 min) 3.74 (active); (15 min) 4.72 (active); (30 min) 3.35.

For the sequence CAIALRLRRSAGNASASA [FS-32], the “furin cleavage Z-score” value runs as follows: (7.5 min) 1.01; (15 min) 0.68 (inactive); (30 min) 0.673 (inactive).

Regarding CAASRVSRRSAGNASASA [FS-979], the “furin cleavage Z-score” value (7.5 min) was 5.49 (active), the “furin cleavage Z-score” value (15 min) is 7.22 (active) and the “furin cleavage Z-score” value (30 min) is 5.62 (active).

CAHSRRSRRSAGNASASA [DV5]: the “furin cleavage Z-score” value is 12.2 (active) (7.5 min), 12.3 (active) (15 min) and 9.14 (active) (30 min).

In the case of CASPRDARRSAGNASASA [FS-1614], the “furin cleavage Z-score” value runs as follows: (7.5 min) -1.33 (inactive); (15 min) -1.24 (inactive); (30 min) -1.6 (inactive).

As to CAHPRRSRRSAGNASASA [FS-932], the “furin cleavage Z-score” value runs as follows: (7.5 min) 8.18 (active); (15 min) 9.38 (active); (30 min) 7.97 (active).

In the case of CAYPYRLWHYAGNASASA [HC466], the “furin cleavage Z-score” value (7.5 min) was -1.33 (inactive), the “furin cleavage Z-score” value (15 min) is -2.06 (inactive) and the “furin cleavage Z-score” value (30 min) is 0.263 (inactive).

In the case of CASTPCSTHLAGNASASA [HC2538], the “furin cleavage Z-score” value by setting is: (7.5 min) -0.715 (inactive); (15 min) 0.257 (inactive); (30 min) -0.443 (inactive).

Regarding CAYCWHYPPKAGNASASA [HC403], the “furin cleavage Z-score” value reads like this: (7.5 min) 1.04; (15 min) 0.468 (inactive); (30 min) 2.44.

Regarding CAHSRTIKRSAGNASASA [FS-1632], the “furin cleavage Z-score” value reads like this: (7.5 min) 5.07 (active); (15 min) 6.15 (active); (30 min) 6.19 (active).

CATTPCSYSWAGNASASA [HC1889]: the “furin cleavage Z-score” value is -2.07 (inactive) (7.5 min), 0.349 (inactive) (15 min) and 1.53 (30 min).

On to CAGPRLGVRAAGNASASA [HC181], for which the “furin cleavage Z-score” value by setting is: (7.5 min) -1.03 (inactive); (15 min) 0.21 (inactive); (30 min) -0.871 (inactive).

In the case of CAGNEGCGWAAGNASASA [HC204], the “furin cleavage Z-score” value (7.5 min) is -0.525 (inactive), the “furin cleavage Z-score” value (15 min) is -0.206 (inactive) and the “furin cleavage Z-score” value (30 min) was -0.116 (inactive).

On to CAGFHRRARAAGNASASA [FS-239], for which the “furin cleavage Z-score” value is 4.46 (active) (7.5 min), 3.84 (active) (15 min) and 4.12 (active) (30 min).

As for CAGNRRRARAAGNASASA [FS-126], the “furin cleavage Z-score” value by setting is: (7.5 min) 9.62 (active); (15 min) 8.76 (active); (30 min) 7.27 (active).

As for CAQDVLKEVKAGNASASA [HC1403], the “furin cleavage Z-score” value is, setting by setting: (7.5 min) -1.57 (inactive); (15 min) -2.35 (inactive); (30 min) -1.62 (inactive).

On to CAITAEAAGRAGNASASA [HC1251], for which the “furin cleavage Z-score” value was 0.707 (inactive) (7.5 min), -1.39 (inactive) (15 min) and -1.45 (inactive) (30 min).

Turning to CARQRRPTGPAGNASASA [FS-2511], the “furin cleavage Z-score” value is -1.58 (inactive) (7.5 min), -0.922 (inactive) (15 min) and 0.378 (inactive) (30 min).

Turning to CARQRREMVAAGNASASA [FS-2589], the “furin cleavage Z-score” value runs as follows: (7.5 min) 4.84 (active); (15 min) 5.77 (active); (30 min) 5.19 (active).

For CARQRRGFHHAGNASASA [FS-2365], the “furin cleavage Z-score” value runs as follows: (7.5 min) 0.595 (inactive); (15 min) 4.95 (active); (30 min) 6.76 (active).

CARDRRGCFAAGNASASA [FS-2253]: the “furin cleavage Z-score” value (7.5 min) is -0.438 (inactive), the “furin cleavage Z-score” value (15 min) was -0.0621 (inactive) and the “furin cleavage Z-score” value (30 min) was 0.916 (inactive).

Turning to CARQRRGTGAAGNASASA [FS-2762], the “furin cleavage Z-score” value is 3.78 (active) (7.5 min), 4.54 (active) (15 min) and 4.93 (active) (30 min).

With CARQRRLLAAAGNASASA [FS-3042], the “furin cleavage Z-score” value by setting is: (7.5 min) -1.14 (inactive); (15 min) -0.921 (inactive); (30 min) 0.324 (inactive).

With CARQRRGCFRAGNASASA [FS-2446], the “furin cleavage Z-score” value is 1.29 (7.5 min), 2.53 (15 min) and 4.76 (active) (30 min).
